# Inconclusive results are not listed. A number with no mark means an inactive call. Calls come from the whole dose curve; as a rule, active = well fitted curve in the direction sought with a large enough effect in the repeat runs; inconclusive = weak or mixed curves; inactive = no such curve, though single readings can be large; an effect the other way counts as inactive or inconclusive.
# Test: A CellTox Green Cytotoxicity Assay to monitor cytotoxicity in HepG2 cells - 40 hour (AID 1224879); note: nearly all actives have a fitted effect of over 40% in size
# Settings: CellTox Green fluorescence; series mostly up to 76.8 µM; cytotoxicity increase: at the top concentration
# Summary of the method: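 Measurements at 0, 8, 16, 24, 32 and 40 h of treatment captured CellTox Green fluorescence in HepG2 cells that had been co-plated with reagent and preincubated 5 h at 37 C/5% CO2.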
# % is set by controls: 0 for no effect and ±100 for the full control effect.
row,SMILES,cytotoxicity increase
1,Cc1nnc(SCC2=C(C(=O)O)N3C(=O)[C@@H](NC(=O)Cn4cnnn4)[C@H]3SC2)s1,-6.83% [at 35.3 µM]
2,Cc1cc(S(=O)(=O)O)c(N)cc1Cl,-0.546%
3,COc1cc(C)ccc1C(C)C,1.91%
4,C=CC1CO1 (stereo not given),0.679%
5,FC(F)(F)C(F)(F)C(F)(F)C(F)(F)C(F)(F)C(F)(F)C(F)(F)C(F)(F)Br,1.73% [at 35.3 µM]
6,CCN(CC)C(=O)N(CC)CC,6%
7,CN(CC1(C)CCCO1)S(=O)(=O)c1ccc(Cl)c(S(N)(=O)=O)c1 (stereo not given),0.845% [at 35.3 µM]
8,O=CCCc1ccccc1,-0.56%
9,CN1C(=O)CC(c2ccccc2)C1=O (stereo not given),-24.3% [at 35.3 µM]
10,CCCN(CCC)C(=O)C(CCC(=O)O)NC(=O)c1ccccc1 (stereo not given),-5.54% [at 35.3 µM]
11,CCCCN1C[C@H](O)[C@@H](O)[C@H](O)[C@H]1CO,-4.77% [at 35.3 µM]
12,Cc1cccc(C)c1NC(=O)CN1CCCCCC1,2.25% [at 35.3 µM]
13,CO[C@@]1(NC(=O)CSCC#N)C(=O)N2C(C(=O)O)=C(CSc3nnnn3C)CS[C@@H]21,-12.6% [at 35.3 µM]
14,FC(F)(F)C(Cl)(Cl)Cl,5.27%
15,CCC(=O)Nc1ccc(O)cc1,-8.3% [at 35.3 µM]
16,CCCCCCC,-0.351%
17,CCc1cc(Cl)c(OC)c(C(=O)NC[C@@H]2CCCN2CC)c1O,16.7% [at 35.3 µM]
18,CC(C)O,-1.15%
19,CC(=O)OC1C2(C)CCC(C2)C1(C)C (stereo not given),-17.1%
20,COc1ccc(S(=O)(=O)Nc2nnc(CC(C)C)s2)cc1,-8.98% [at 35.3 µM]
21,NC/C=C/C(=O)O,-11% [at 35.3 µM]
22,C1CSCCS1,2.48%
23,C[C@]12C(=O)OC(=O)[C@H]1[C@H]1C=C[C@@H]2C1,0.867%
24,OCCN(CCO)CCN(CCO)CCO,-3.52%
25,O=S(=O)(O)C(F)(F)F,2.3%
26,NC1=NCC2c3ccccc3Cc3ccccc3N12 (stereo not given),0.618% [at 35.3 µM]
27,CC(C)(CO)[C@@H](O)C(=O)NCCC(=O)O,-0.106%
28,CCCCNC(=S)NCCCC,-15.1%

# Test: qHTS RealTime-Glo MT Cell Viability Assay in HEK293 cells - 0 hour (AID 1224880); note: top concentration of the series differs between compounds; nearly all actives have a fitted effect of over 45% in size
# Settings: RealTime-Glo luminescence; series mostly up to 76.8 µM; activity change, negative = cytotoxicity: at the top concentration
# Summary of the method: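 HEK293 + NanoLuc + prosubstrate, 600 cells/well; 5 h, 37 C/5% CO2; compound 23 nL in DMSO by pintool; 37 C; luminescence read at 0, 8, 16, 24, 32 and 40 h time points.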
row,SMILES,"activity change, negative = cytotoxicity"
1,O=c1oc2c(O)c(O)cc3c(=O)oc4c(O)c(O)cc1c4c23,-5.71% [at 15.8 µM]
2,Cc1nnc(SCC2=C(C(=O)O)N3C(=O)[C@@H](NC(=O)Cn4cnnn4)[C@H]3SC2)s1,4.67% [at 35.3 µM]
3,Cc1ccsc1C(=CCCN1CCC[C@@H](C(=O)O)C1)c1sccc1C,7.34% [at 35.3 µM]
4,C=CC1CO1 (stereo not given),15.4%
5,CNCCC(Oc1ccccc1OC)c1ccccc1 (stereo not given),4.57% [at 35.3 µM]
6,FC(F)(F)C(F)(F)C(F)(F)C(F)(F)C(F)(F)C(F)(F)C(F)(F)C(F)(F)Br,4.05% [at 35.3 µM]
7,CCN(CC)C(=O)N(CC)CC,2.54%
8,CN(CC1(C)CCCO1)S(=O)(=O)c1ccc(Cl)c(S(N)(=O)=O)c1 (stereo not given),0.893% [at 35.3 µM]
9,O=CCCc1ccccc1,3%
10,CCCN(CCC)C(=O)C(CCC(=O)O)NC(=O)c1ccccc1 (stereo not given),-3.88% [at 35.3 µM]
11,CCCCN1C[C@H](O)[C@@H](O)[C@H](O)[C@H]1CO,-1.77% [at 35.3 µM]
12,CO[C@@]1(NC(=O)CSCC#N)C(=O)N2C(C(=O)O)=C(CSc3nnnn3C)CS[C@@H]21,-12.7% [at 35.3 µM]
13,CCC(=O)Nc1ccc(O)cc1,13.4% [at 35.3 µM]
14,N#Cc1ccc(C(c2ccc(C#N)cc2)n2cncn2)cc1,0.906% [at 35.3 µM]
15,CCOc1ccc2nc(N)sc2c1,3.27%
16,Cc1ccc([N+](=O)[O-])cc1Cl,-2.41%
17,CCCCCCC,-6.09%
18,CCc1cc(Cl)c(OC)c(C(=O)NC[C@@H]2CCCN2CC)c1O,22.2% [at 35.3 µM]
19,CC(CNC1CCCCC1)OC(=O)c1ccccc1 (stereo not given),-5.6% [at 35.3 µM]
20,COc1ccc(S(=O)(=O)Nc2nnc(CC(C)C)s2)cc1,-24.3% [at 35.3 µM]
21,NC/C=C/C(=O)O,7.67% [at 35.3 µM]
22,C[C@]12C(=O)OC(=O)[C@H]1[C@H]1C=C[C@@H]2C1,8.8%
23,CC(C)NCC(O)COc1ccc(CCOCC2CC2)cc1 (stereo not given),9.31% [at 35.3 µM]
24,NC1=NCC2c3ccccc3Cc3ccccc3N12 (stereo not given),10.6% [at 35.3 µM]
25,CC(C)(CO)[C@@H](O)C(=O)NCCC(=O)O,5.14%
26,CC(C)CCCCCCc1ccc(OCCOCCO)cc1,1.33%
27,CC(=O)O[C@H]1CC[C@@]2(C)C(=CC[C@@H]3[C@@H]2CC[C@]2(C)C(C(C)=O)=CC[C@@H]32)C1,8.61% [at 35.3 µM]
